Where a name gives a salt, the structure may show the parent alone.
Tests used:
Experiment in all cases: Euclidean distance of Cell Painting phenotypic profile (signed KS, 77 features) to DMSO centroid (dimensionless distance); 5 or 10 uM (library dependent); higher = stronger phenotypic change vs DMSO (phenoactivity)
Conditions in all cases: 48 h
[1] = system: 786-O
How it was run: (§1)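 Library compounds were applied at 10 or 5 uM, depending on the library, with 0.1% DMSO final, for 48 h to five cancer lines and a healthy fibroblast line. After staining, cells were imaged confocally at 20X across 9 fields per well, and Harmony extracted 77 features, each scored as a signed Kolmogorov-Smirnov statistic against vehicle wells on the same plate. Phenoactivity is the Euclidean distance between each profile and the median vehicle profile, with profiles first plate-position corrected, correlation-weighted and averaged over replicates at the top dose.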

[2] = system: A549
How it was run: as §1

[3] = system: DU145
How it was run: as §1

[4] = system: FB
How it was run: as §1

[5] = system: HEPG2
How it was run: as §1

[6] = system: OVCAR4
How it was run: as §1

O=C(O)CC[C@H]1CC[C@@](c2cc(F)ccc2F)(S(=O)(=O)c2ccc(Cl)cc2)CC1
Euclidean distance [1]: 1.76 | Euclidean distance [2]: 1.71 | Euclidean distance [3]: 0.876 | Euclidean distance [4]: 1.8 | Euclidean distance [5]: 1.76 | Euclidean distance [6]: 1.58

C#CCN(C)Cc1ccccc1 [Pargyline hydrochloride]
Euclidean distance [1]: 1.39 | Euclidean distance [2]: 0.874 | Euclidean distance [3]: 1.18 | Euclidean distance [4]: 1.16 | Euclidean distance [5]: 0.696 | Euclidean distance [6]: 1.43

O=C(NC1CCN(CCCCC2(C(=O)NCC(F)(F)F)c3ccccc3-c3ccccc32)CC1)c1ccccc1-c1ccc(C(F)(F)F)cc1 [Lomitapide Mesylate]
Euclidean distance [1]: 5.45 | Euclidean distance [2]: 4.4 | Euclidean distance [3]: 6.1 | Euclidean distance [4]: 5.88 | Euclidean distance [5]: 5.29 | Euclidean distance [6]: 5.65

CCCc1nn(C)c2c(=O)[nH]c(-c3cc(S(=O)(=O)N4CCN(C)CC4)ccc3OCC)nc12 [Sildenafil]
Euclidean distance [1]: 1.51 | Euclidean distance [2]: 0.754 | Euclidean distance [3]: 0.716 | Euclidean distance [4]: 1.08 | Euclidean distance [5]: 0.767 | Euclidean distance [6]: 1.17

CN(C)c1ccc(-c2nc3ncc(Cl)c(N4CCN(CC(=O)Nc5nccs5)CC4)c3[nH]2)cc1
Euclidean distance [1]: 1.74 | Euclidean distance [2]: 1.55 | Euclidean distance [3]: 1.32 | Euclidean distance [4]: 1.56 | Euclidean distance [5]: 0.715 | Euclidean distance [6]: 1.59

C[C@H]1[C@H](C)CC[C@]2(C(=O)O)CC[C@]3(C)C(=CC[C@@H]4[C@@]5(C)C[C@@H](O)[C@H](O)[C@@](C)(CO)[C@@H]5[C@H](O)C[C@]43C)[C@H]12 [Madecassic acid]
Euclidean distance [1]: 0.661 | Euclidean distance [2]: 0.291 | Euclidean distance [3]: 0.775 | Euclidean distance [4]: 0.741 | Euclidean distance [5]: 0.461 | Euclidean distance [6]: 0.968

CN(C)CCCCC(=O)Nc1ccc(NC(=S)NC(=O)c2ccc(C(C)(C)C)cc2)cc1 [Tenovin-6]
Euclidean distance [1]: 2.9 | Euclidean distance [2]: 3.08 | Euclidean distance [3]: 1.61 | Euclidean distance [4]: 3.01 | Euclidean distance [5]: 3.46 | Euclidean distance [6]: 1.95

COc1ccc(C2C(=O)c3ccccc3C2=O)cc1 [Anisindione]
Euclidean distance [1]: 0.89 | Euclidean distance [2]: 0.546 | Euclidean distance [3]: 1.76 | Euclidean distance [4]: 1.61 | Euclidean distance [5]: 0.828 | Euclidean distance [6]: 0.667

O=C(NNc1ccccc1)c1ccncc1
Euclidean distance [1]: 2.02 | Euclidean distance [2]: 1.17 | Euclidean distance [3]: 0.814 | Euclidean distance [4]: 1.28 | Euclidean distance [5]: 1.46 | Euclidean distance [6]: 1.39

CCOC(=O)[C@H](CCc1ccccc1)N[C@@H](C)C(=O)N1[C@H](C(=O)O)C[C@@H]2CCC[C@@H]21 [Ramipril]
Euclidean distance [1]: 1.25 | Euclidean distance [2]: 0.735 | Euclidean distance [3]: 0.891 | Euclidean distance [4]: 1.1 | Euclidean distance [5]: 1.89 | Euclidean distance [6]: 1.21

O=C(NCc1ccccc1)c1csc(Nc2ccncn2)n1 [Thiazovivin]
Euclidean distance [1]: 1.92 | Euclidean distance [2]: 1.18 | Euclidean distance [3]: 2.87 | Euclidean distance [4]: 2.01 | Euclidean distance [5]: 1.84 | Euclidean distance [6]: 1.6

COc1cc(OC)c2c(=O)[nH]c(-c3cc(C)c(OCCO)c(C)c3)nc2c1 [Apabetalone (RVX-208)]
Euclidean distance [1]: 1.25 | Euclidean distance [2]: 0.468 | Euclidean distance [3]: 1.25 | Euclidean distance [4]: 0.996 | Euclidean distance [5]: 0.48 | Euclidean distance [6]: 0.642

COc1ccccc1Oc1c(NS(=O)(=O)c2ccc(C(C)(C)C)cc2)nc(-c2ncccn2)nc1OCCO [Bosentan Hydrate]
Euclidean distance [1]: 1.35 | Euclidean distance [2]: 0.814 | Euclidean distance [3]: 0.826 | Euclidean distance [4]: 0.916 | Euclidean distance [5]: 0.41 | Euclidean distance [6]: 1.04

O=C(O)COCCN1CCN([C@H](c2ccccc2)c2ccc(Cl)cc2)CC1 [Levocetirizine Dihydrochloride]
Euclidean distance [1]: 0.875 | Euclidean distance [2]: 1.39 | Euclidean distance [3]: 0.783 | Euclidean distance [4]: 1.09 | Euclidean distance [5]: 0.867 | Euclidean distance [6]: 1.4

CO/N=C(\C(=O)N[C@@H]1C(=O)N2C(C(=O)O)=C(COC(N)=O)CS[C@H]12)c1ccco1 [Cefuroxime sodium]
Euclidean distance [1]: 0.996 | Euclidean distance [2]: 0.519 | Euclidean distance [3]: 0.747 | Euclidean distance [4]: 0.81 | Euclidean distance [5]: 1.48 | Euclidean distance [6]: 1.04

CSCC[C@H](N)C(=O)O [L-methionine]
Euclidean distance [1]: 1.08 | Euclidean distance [2]: 0.829 | Euclidean distance [3]: 1.25 | Euclidean distance [4]: 0.928 | Euclidean distance [5]: 0.685 | Euclidean distance [6]: 1.71

O=C(O)Cc1cc(I)c(Oc2ccc(O)c(I)c2)c(I)c1 [Tiratricol]
Euclidean distance [1]: 0.855 | Euclidean distance [2]: 0.554 | Euclidean distance [3]: 0.644 | Euclidean distance [4]: 0.597 | Euclidean distance [5]: 0.536 | Euclidean distance [6]: 0.847

COc1cc2c3cc1Oc1c(OC)c(OC)cc4c1[C@@H](Cc1ccc(O)c(c1)Oc1ccc(cc1)C[C@@H]3N(C)CC2)N(C)CC4 [Berbamine]
Euclidean distance [1]: 2.93 | Euclidean distance [2]: 3.17 | Euclidean distance [3]: 2.1 | Euclidean distance [4]: 3.91 | Euclidean distance [5]: 2.29 | Euclidean distance [6]: 2.64

CCC1(C)CC(=O)NC1=O (centres undefined) [Ethosuximide]
Euclidean distance [1]: 0.782 | Euclidean distance [2]: 1.2 | Euclidean distance [3]: 1.11 | Euclidean distance [4]: 0.965 | Euclidean distance [5]: 0.843 | Euclidean distance [6]: 1.04

Cc1[nH]c(=O)c(C#N)cc1-c1ccc2nccn2c1 [Olprinone]
Euclidean distance [1]: 1.08 | Euclidean distance [2]: 1.07 | Euclidean distance [3]: 0.61 | Euclidean distance [4]: 1.08 | Euclidean distance [5]: 0.547 | Euclidean distance [6]: 1.11

CCn1cc(C(=O)O)c(=O)c2cc(F)c(N3CCNCC3)nc21 [Enoxacin]
Euclidean distance [1]: 1.03 | Euclidean distance [2]: 0.783 | Euclidean distance [3]: 1.59 | Euclidean distance [4]: 0.837 | Euclidean distance [5]: 2.02 | Euclidean distance [6]: 1.35

CCNC(=O)[C@H]1O[C@@H](n2cnc3c(N)nc(NCCc4ccc(CCC(=O)O)cc4)nc32)[C@H](O)[C@@H]1O
Euclidean distance [1]: 0.618 | Euclidean distance [2]: 0.662 | Euclidean distance [3]: 0.916 | Euclidean distance [4]: 0.846 | Euclidean distance [5]: 0.636 | Euclidean distance [6]: 0.752

C[C@H](NCc1ccc(OCc2cccc(F)c2)cc1)C(N)=O [Safinamide Mesylate]
Euclidean distance [1]: 0.672 | Euclidean distance [2]: 0.63 | Euclidean distance [3]: 0.559 | Euclidean distance [4]: 0.645 | Euclidean distance [5]: 0.55 | Euclidean distance [6]: 1.14

Nc1ccc(S(=O)(=O)Nc2ncccn2)cc1 [Sodium sulfadiazine]
Euclidean distance [1]: 1.29 | Euclidean distance [2]: 0.966 | Euclidean distance [3]: 1.5 | Euclidean distance [4]: 1.52 | Euclidean distance [5]: 0.727 | Euclidean distance [6]: 1.12

O=c1ccc2cc(O)c(O)cc2o1 [Esculetin]
Euclidean distance [1]: 1.31 | Euclidean distance [2]: 0.797 | Euclidean distance [3]: 1.69 | Euclidean distance [4]: 0.959 | Euclidean distance [5]: 1.2 | Euclidean distance [6]: 0.988

OC(CCN1CCCCC1)(c1ccccc1)C1CC2C=CC1C2 (centres undefined) [Biperiden HCl]
Euclidean distance [1]: 0.618 | Euclidean distance [2]: 0.662 | Euclidean distance [3]: 0.98 | Euclidean distance [4]: 1.08 | Euclidean distance [5]: 1.01 | Euclidean distance [6]: 0.843

CC1=C(/C=C/C(C)=C/C=C/C(C)=C/CO)C(C)(C)CCC1 [Vitamin A]
Euclidean distance [1]: 0.784 | Euclidean distance [2]: 1.06 | Euclidean distance [3]: 0.821 | Euclidean distance [4]: 1.61 | Euclidean distance [5]: 0.745 | Euclidean distance [6]: 1.33

O=C(Nc1cc(C(F)(F)F)cc(C(F)(F)F)c1)c1cc(Cl)ccc1O
Euclidean distance [1]: 0.884 | Euclidean distance [2]: 0.772 | Euclidean distance [3]: 1.02 | Euclidean distance [4]: 1.14 | Euclidean distance [5]: 0.971 | Euclidean distance [6]: 1.48

COC(=O)N[C@H](C(=O)N1CCC[C@H]1c1ncc(-c2ccc(-c3ccc(-c4cnc([C@@H]5CCCN5C(=O)[C@@H](NC(=O)OC)C(C)C)[nH]4)cc3)cc2)[nH]1)C(C)C
Euclidean distance [1]: 1.52 | Euclidean distance [2]: 1.63 | Euclidean distance [3]: 1.12 | Euclidean distance [4]: 1 | Euclidean distance [5]: 0.904 | Euclidean distance [6]: 1.5

OCC1OC(OC2OC(CO)C(O)C(O)C2O)C(O)C(O)C1O [D-(+)-Trehalose Anhydrous]
Euclidean distance [1]: 1.42 | Euclidean distance [2]: 1.05 | Euclidean distance [3]: 1.04 | Euclidean distance [4]: 1.26 | Euclidean distance [5]: 0.946 | Euclidean distance [6]: 0.855

c1ccc(-c2ccc(C(c3ccccc3)n3ccnc3)cc2)cc1 (centres undefined) [Bifonazole]
Euclidean distance [1]: 1.54 | Euclidean distance [2]: 1.43 | Euclidean distance [3]: 1.19 | Euclidean distance [4]: 1.17 | Euclidean distance [5]: 0.639 | Euclidean distance [6]: 1.31

CN[C@@H](C)C(=O)N[C@H]1CN(C(=O)CC(C)C)CC[C@H]2CC[C@@H](C(=O)NC(c3ccccc3)c3ccccc3)N2C1=O
Euclidean distance [1]: 1.44 | Euclidean distance [2]: 1.35 | Euclidean distance [3]: 0.871 | Euclidean distance [4]: 0.766 | Euclidean distance [5]: 0.91 | Euclidean distance [6]: 1.24

COc1ccc2c(Oc3ccc(NC(=O)c4c(C)n(CC(C)(C)O)n(-c5ccccc5)c4=O)nc3)ccnc2c1
Euclidean distance [1]: 1.16 | Euclidean distance [2]: 1.01 | Euclidean distance [3]: 1.02 | Euclidean distance [4]: 3.08 | Euclidean distance [5]: 0.897 | Euclidean distance [6]: 0.976

Cc1c(S(=O)(=O)O)oc2c1C(=O)C(=O)c1c-2ccc2c1CCCC2(C)C [Tanshinone IIA sulfonate (sodium)]
Euclidean distance [1]: 0.814 | Euclidean distance [2]: 0.633 | Euclidean distance [3]: 1.71 | Euclidean distance [4]: 1.05 | Euclidean distance [5]: 0.728 | Euclidean distance [6]: 1.24

COc1cc2nc(N3CCN(C(=O)C4CCCO4)CC3)nc(N)c2cc1OC (centres undefined) [Terazosin HCl]
Euclidean distance [1]: 1.12 | Euclidean distance [2]: 0.699 | Euclidean distance [3]: 0.618 | Euclidean distance [4]: 1.15 | Euclidean distance [5]: 1.33 | Euclidean distance [6]: 1.01

COc1cc(C(C)=O)ccc1O [Apocynin]
Euclidean distance [1]: 0.601 | Euclidean distance [2]: 1.23 | Euclidean distance [3]: 0.921 | Euclidean distance [4]: 0.872 | Euclidean distance [5]: 1.6 | Euclidean distance [6]: 0.864

O=C(O)/C=C/c1ccc(O)cc1 [p-Coumaric Acid]
Euclidean distance [1]: 1.47 | Euclidean distance [2]: 0.995 | Euclidean distance [3]: 0.894 | Euclidean distance [4]: 0.846 | Euclidean distance [5]: 1.05 | Euclidean distance [6]: 0.854

CC(=O)O[C@]1(C(C)=O)CC[C@H]2[C@@H]3C=C(Cl)C4=CC(=O)CC[C@]4(C)[C@H]3CC[C@@]21C [Chlormadinone acetate]
Euclidean distance [1]: 1.27 | Euclidean distance [2]: 1.1 | Euclidean distance [3]: 1.72 | Euclidean distance [4]: 1.26 | Euclidean distance [5]: 0.98 | Euclidean distance [6]: 0.962

COc1ccccc1[C@H](Cn1c(=O)n(C(C)(C)C(=O)O)c(=O)c2c(C)c(-c3ncco3)sc21)OC1CCOCC1 [Firsocostat (GS-0976)]
Euclidean distance [1]: 0.952 | Euclidean distance [2]: 0.95 | Euclidean distance [3]: 1.31 | Euclidean distance [4]: 1.74 | Euclidean distance [5]: 1.31 | Euclidean distance [6]: 1.15

Source: the supplement of paper PMC10127200
